# TROY signal inh: inhibitors of TROY-dependent NF-kB signaling | Q293 LMP1-TROYcd NF-kB luciferase reporter, 4 h | inhibition, % at 10 µM | 0.98% of 360,000 active;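 active means compounds whose plate-normalised and pattern-corrected inhibition of the luciferase reporter signal at the single screening dose is 50% or more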
# Peg3 prom inh: Peg3 promoter activity inhibition | HeLa PEG-Prom luciferase reporter, luminescence, overnight | inhibition, % at 20 µM | 1.7% of 360,000 active;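 active means inhibition of at least 50% at 20 µM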
# HIF-2a inh: inhibitors of HIF-2a | 786-0 RCC cells HIF-2a reporter, luciferase luminescence, overnight | inhibition, % at 18.8 µM | 0.72% of 360,000 active;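 active means inhibition of the luminescence signal of 40% or more relative to plate controls, in a single-dose primary screen at 18.75 µM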
# MITF TRPM1 inh: MITF TRPM1 promoter inhibition in SK-MEL-5 cells | 0.83% of 330,000 active | inhibition, % at 12.5 µM | SK-MEL-5 TRPM1 promoter luciferase, 24 h;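 active means mean inhibition across replicates of 60% or more, whatever share of single replicates reaches that level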
# TWEAK Fn14 block: TWEAK-Fn14 signaling inhibition; TWEAK-stimulated Fn14 reporter cells, luciferase luminescence, 8 h; inhibition, % at 10 µM; 2% of 360,000 active; AID 1159606; in the data active means inhibition above about 50%
# LMP1 NFkB inh: Epstein-Barr LMP1 NF-kappaB reporter inhibition. LMP1-induced NF-kappaB luciferase reporter cells, luminescence. inhibition, % at 12.5 µM. 0.69% of 350,000 active. AID 504558; in the data active means inhibition above about 41%;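 further: 0% = neutral control wells and 100% = reference inhibitor control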
# * hit, by the source's call; x = no result given. The list is not random: actives were taken first. Their share in the collection is about 4%.
SMILES,TROY signal inh,Peg3 prom inh,HIF-2a inh,MITF TRPM1 inh,TWEAK Fn14 block,LMP1 NFkB inh
CN(c1ccc(C(=O)NCc2ccncc2)cc1)S(=O)(=O)c1ccc(Cl)cc1,16.1,16.4,14.4,11.8,-6.9,-0.1
COc1cccc(/C=N/NC(=O)C(=O)Nc2ccccc2OC(F)(F)C(F)F)c1O,-3.7,48.6,-6.1,72.8*,34.9,21.5
CCOC(=O)Nc1ccc2c(c1)N(C(=O)CCN(CC)CC)c1ccccc1CC2,7.3,7.2,17.4,-12.9,5.5,-23.7
N#CCCCCn1ccc(NC(=O)c2ccc(Cl)cc2O)n1,-30.1,-51.8,-53.4,-6.4,-1.9,-6.1
Cc1nn(-c2ccccc2)c(Cl)c1/C=N/Nc1ccc(S(=O)(=O)Nc2ccccc2C(=O)O)cc1[N+](=O)[O-],52.1*,1.8,7.6,9.8,-3.6,-0.4
O=C(Nc1ccc2c(c1)OCCO2)C1CCCN1C(=O)Nc1ccc(F)cc1 (stereo not given),32.0,25.0,15.3,-20.7,59.5*,-0.7
Cc1ccccc1OCC1Cc2c(nc(N)c(C#N)c2N)O1 (stereo not given),x,-250.5,-182.2,-74.5,58.2*,-25.4
O=C1CC(C(=O)N2CCCc3ccccc32)CN1c1ccc(F)cc1 (stereo not given),49.1,-15.9,-37.6,-9.2,60.8*,-4.1
Cc1ccc2[nH]cc(C(=O)CN3CCC4(CC3)OCCO4)c2c1,-12.1,-14.0,-26.2,-2.1,50.7*,-7.9
COc1ccc(C(=O)CN(CCC(=O)O)S(=O)(=O)c2ccc([N+](=O)[O-])cc2)cc1,-3.9,-4.1,5.5,5.5,-12.9,60.8*
Cc1ccc(C(=O)Nc2ccc3c(c2)OCCO3)c(Cl)c1,42.9,38.3,36.0,34.1,89.5*,46.6*
CC1C(=O)N2CCCc3cc(NC(=O)CC(C)(C)C)cc1c32 (stereo not given),6.6,3.7,10.3,15.2,1.9,4.8
C[C@H](NC(=O)c1[nH]cnc1C(=O)Nc1ccc(CNC(=O)OC(C)(C)C)cc1)C(=O)OCc1ccccc1,74.5*,97.5*,3.2,-0.9,51.9*,-1.4
O=C(O)c1ccc(N/N=C/c2ccnc3ccccc23)cc1,-11.5,-188.9,-175.2,-68.2,43.8,-3.9
CCCCCCOC(=O)CC1CC(C(C)=O)C1(C)C (stereo not given),22.4,-59.7,-23.7,-8.6,46.6,-4.7
NS(=O)(=O)c1ccc(CCNC(=O)/C=C/c2ccc(S(=O)(=O)N3CCOCC3)cc2)cc1,-13.8,3.8,10.9,-2.1,83.8*,5.3
CCOC(=O)c1c(-c2ccc(C)o2)csc1NC(=O)CN1CCN(CC)CC1,10.8,4.2,-1.1,-14.6,-4.5,-8.0
O=C1c2ccccc2C2=Nc3ccccc3SC(c3cccc(F)c3)C12 (stereo not given),71.0*,57.9*,28.1,-0.5,48.0,12.2
COc1ccccc1NS(=O)(=O)c1ccc2oc(SCc3ccc(C#N)cc3)nc2c1,38.9,27.6,25.9,17.0,57.7*,11.0
Cc1ccc(S(=O)(=O)Nc2cccc3ncccc23)cc1,-16.2,9.1,12.4,-4.2,4.0,-6.9
O=C(Nc1ccc(F)c(Cl)c1)Nc1nnc([C@@H]2O[C@H](CO)[C@@H](O)[C@H]2O)s1,13.7,-3.0,-1.6,x,33.7,x
CCc1ccc(CNc2ccc3c(c2)ncn3C(C)(C)C)cc1,66.0*,-235.9,-207.8,-33.2,81.6*,-25.4
CCOc1ccc(-c2[nH]ncc2-c2ccc(OC)c(OC)c2)c(O)c1,29.3,40.8,28.0,-3.0,28.7,0.0
O=C1C(=Cc2cccc(Cl)c2)CCc2ccccc21,-19.3,-25.2,-115.9,x,21.6,x
O=C(Nc1cc(Sc2nc3ccccc3s2)cc([N+](=O)[O-])c1)c1ccccc1,29.9,42.4,-4.9,-0.1,63.4*,-4.4
SMILES,TROY signal inh,Peg3 prom inh,HIF-2a inh,MITF TRPM1 inh,TWEAK Fn14 block,LMP1 NFkB inh
OCC[C@@H]1C[C@H](O)[C@@H](O)[C@]2(OCCc3cc(Cl)ccc32)O1,15.9,-8.9,10.2,x,5.0,x
N#C/C(=C/c1ccc(N2CCCCCC2)o1)c1ccc(F)cc1,-2.5,-48.3,70.6*,11.2,22.4,-7.6
C/C(=N\Nc1ccc(C(F)(F)F)cc1[N+](=O)[O-])C(C)C,4.1,-5.6,8.7,-3.5,-14.3,66.5*
CCOc1ccccc1NC(=O)C1COc2ccccc2O1 (stereo not given),-21.5,-2.8,-20.5,-5.7,-2.5,3.3
COc1ccc(C=NNc2ccc(S(=O)(=O)Nc3ccccc3C(=O)O)cc2[N+](=O)[O-])c(OC)c1,59.2*,-2.8,3.1,12.4,-52.0,-2.2
COc1ccc(C(C[N+](=O)[O-])C2(c3ccc(OC)c(OC)c3)C(=O)c3ccccc3C2=O)cc1 (stereo not given),46.6,101.5*,87.2*,7.1,45.0,4.7
